High-throughput results as filed in PubChem BioAssay.
Most compounds without a hit are left out; they make up all but 12% or so of the library.
Sfp inh: Sfp phosphopantetheinyl transferase inhibition | Q9F4F7 | Biochemical Sfp PPTase activity, qHTS | Potency, µM, actives largely listed as inhibitors | 310,000 compounds, 3.5% hits;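 also: the enzyme is Sfp with the accession as filed and its product quenches rhodamine fluorescence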
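Compounds were incubated with enzyme (final 15 nM) for 15 min at room temperature before substrate addition started the reaction. Fluorescence at 525 nm excitation, 598 nm emission was recorded immediately and after 30 minutes.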
BAZ2B inh: blocks human BAZ2B. AlphaScreen BAZ2B-H3K14Ac peptide displacement. 360,000 compounds, 4.4% hits. Potency, µM (series often up to 114 µM), actives largely listed as inhibitors. Q9UIF8. AID 504333; also: nearly all actives have a fitted effect of over 60% in size
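In this displacement format the biotinylated H3(5-23) peptide acetylated at Lys14 serves as ligand at 50 nM, with BAZ2B at 50 nM in PBS pH 7.4 containing 0.01% Tween-20. Donor and acceptor beads are 10 ug/mL final.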
JMJD2A Tudor: inhibitors of human JMJD2A Tudor domain; O75164; AlphaScreen JMJD2A-Tudor / H3K4me3 peptide binding; Potency, µM (series often up to 114 µM), most hits filed as inhibitors; 390,000 compounds, 4.4% hits; also: nearly all actives have a fitted effect of over 50% in size
PLK1 PBD block: inhibitors of human PLK1 polo-box domain binding; Plk1 PBD binding of FITC phosphopeptide, fluorescence polarization; Potency, µM, hits mostly inhibitors; 360,000 compounds, 2.8% hits; AID 720504; also: series mostly up to about 57 µM; nearly all actives have a fitted effect of over 65% in size
Target sequence (P53350 whole entry, looked up, the tested form may be a part): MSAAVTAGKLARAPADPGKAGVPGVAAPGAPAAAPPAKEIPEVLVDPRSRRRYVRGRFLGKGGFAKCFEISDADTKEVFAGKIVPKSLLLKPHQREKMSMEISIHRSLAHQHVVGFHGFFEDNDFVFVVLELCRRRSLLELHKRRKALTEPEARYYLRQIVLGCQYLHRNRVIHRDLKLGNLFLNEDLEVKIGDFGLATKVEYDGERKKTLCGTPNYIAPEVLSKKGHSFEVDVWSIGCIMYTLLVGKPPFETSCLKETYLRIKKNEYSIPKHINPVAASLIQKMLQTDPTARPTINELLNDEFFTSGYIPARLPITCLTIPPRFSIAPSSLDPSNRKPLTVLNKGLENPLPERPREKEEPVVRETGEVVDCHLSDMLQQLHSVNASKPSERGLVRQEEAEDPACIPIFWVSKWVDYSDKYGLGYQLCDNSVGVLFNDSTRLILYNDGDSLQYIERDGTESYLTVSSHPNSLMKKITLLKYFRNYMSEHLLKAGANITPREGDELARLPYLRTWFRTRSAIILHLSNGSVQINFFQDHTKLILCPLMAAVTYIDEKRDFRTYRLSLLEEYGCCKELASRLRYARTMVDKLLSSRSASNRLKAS
HP1b binding inh: blocks HP1-beta chromodomain binding to methylated histone tails; Potency, µM (titrated, usually from 114 µM), usual class: inhibitors; AID 540317; 390,000 compounds, 0.56% hits; AlphaScreen HP1-beta / biotin-H3K9me3 peptide binding; also: nearly all actives have a fitted effect of over 70% in size
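Compound inhibition of the preformed complex between 50 nM HP1-beta and 50 nM biotinylated H3K9me3 peptide was read by AlphaScreen. Buffer was PBS pH 7.4 with 0.01% Tween-20. Incubations ran 30 min at room temperature, with 10 ug/mL donor/acceptor beads.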
G9a inh: inhibitors of human histone lysine methyltransferase G9a. Potency, µM (series often up to 102 µM), hits mostly inhibitors. G9a H3K9 monomethylation, AlphaScreen, 2 h. Q96KQ7. 350,000 compounds, 8.8% hits; also: nearly all actives have a fitted effect of over 75% in size
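AlphaScreen read-out: biotin-H3K9 peptide (500 nM) methylation by 20 nM enzyme with 20 uM SAM, 2 h at room temperature after 15 min compound preincubation; anti-monomethyl H3K9 antibody plus donor/acceptor beads, 10 min dark.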
TbPYK inh: confirmation of Trypanosoma brucei pyruvate kinase inhibitors; shares compounds with PLK1 PBD block; recombinant TbPYK, Kinase-Glo ATP luminescence; Potency, µM (top dose mostly 76.9 µM), actives largely listed as inhibitors; 890 compounds, 67% hits; also: nearly all actives have a fitted effect of over 70% in size
TbPYK orthogonal: TbPYK inhibition, orthogonal confirmation | AID 720584 | Potency, µM (highest dose often 76.9 µM), actives largely listed as inhibitors | 890 compounds, 62% hits | recombinant TbPYK, ADP-Glo luminescence, 60 min | shares compounds with PLK1 PBD block; also: nearly all actives have a fitted effect of over 75% in size
Hits are given with their value; n = inactive; u = inconclusive; x = no result shown; [ ] = remark or other dose. Calls follow the shape of the dose curve; as a rule, active = well fitted curve in the direction sought with a large enough effect; inconclusive = small, poorly fitted or top-dose-only effect, or another doubt; inactive = no such curve, though single readings can be large; an effect the other way counts as inactive or inconclusive.

SMILES	Sfp inh	BAZ2B inh	JMJD2A Tudor	PLK1 PBD block	HP1b binding inh	G9a inh	TbPYK inh	TbPYK orthogonal
CCCn1c(SCC(=O)c2cc(OC)ccc2OC)nnc1C(C)C	n	n	79µM	u	n	50µM	16µM	16µM
CCN1/C(=C/C(C)=C/c2sc3ccccc3[n+]2CC)Sc2ccccc21	32µM	22µM	18µM	n	u	18µM	u	n
O=C1CCCC2=C1C(c1ccc(O)c(O)c1)Nc1ccc3ncccc3c12 (stereo unspecified)	u	50µM	25µM	u	u	1.1µM	0.16µM	1µM
O=C(Nc1ccccc1C(=O)NCCCN1CCOCC1)c1ccc(F)cc1	n	n	n	n	n	n[12.7 µM]	x	x
O=[N+]([O-])c1ccc2c(c1)-c1ccccc1C2O (stereo unspecified)	x	x	x	8.44µM	x	x	u	35.5µM
OCCN1CCN(c2ncnc3c2ncn3[C@H]2CN(Cc3ccc4c(c3)OCO4)C[C@@H](CO)O2)CC1	x	x	x	n	x	x	x	x
N#Cc1c(NC(NC(=O)c2ccco2)C(=O)c2ccccc2)sc2c1CCCC2 (stereo unspecified)	20µM	n	50µM	n	n	5µM	u	3.5µM
NC(=O)c1ccc(N2CCN(c3ccc(O)cc3)CC2)c([N+](=O)[O-])c1	32µM	u	25µM	n	79µM	u	14µM	u
Cc1[nH]n(-c2ccccc2)c(=O)c1C(=O)c1ccccc1	n	n	n	n	n	u	x	x
CC(C)Sc1nnc(CNC(=O)C23CC4CC(CC(C4)C2)C3)n1C1CCCCC1	n	n	n	n	n	20µM	5.62µM	11.2µM
NC(=O)c1ccc[n+]([C@@H]2OC(COP(=O)([O-])OP(=O)(O)OCC3OC(n4cnc5c(N)ncnc54)C(OP(=O)(O)O)C3O)C(O)C2O)c1 (stereo partly specified)	n	x	x	x	x	u	x	x
CCOC(=O)C(C)NC(=O)c1cc2c(=O)[nH]c3ccc(C)cc3c2s1 (stereo unspecified)	x	n	n	x	n	n	x	x
COc1ccccc1Cc1c(-c2ccco2)nc2c(C)cc(Br)cn12	x	x	x	11.9µM	x	x	n	n
Cc1cccc(NC(=O)CN2C(=O)N/C(=C/c3ccc(C)o3)C2=O)c1	11.2µM	n	79.4µM	n	n	35.5µM	u	35.5µM
CCCCC(O)C(=O)Nc1cc(C(F)(F)F)ccc1Cl (stereo unspecified)	x	x	n	x	x	x	x	x
NCCc1ccn[nH]1	n	n	n	n	n	n[21.5 µM]	x	x
O=C(Cn1ncc(Cl)c(Cl)c1=O)N1CCOCC1	n	n	n	n	n	n	x	x
CCCS(=O)(=O)NC(=O)C1(C)CCN(C(=O)c2cncc(Br)c2)C1 (stereo unspecified)	x	x	x	n	x	x	x	x
COc1ccccc1N1C(=O)CC(Sc2nccc(C)n2)C1=O (stereo unspecified)	n	n	n	n	n	n[2.33 µM]	x	x
CSc1cnn(Cc2ccccc2)c(=O)c1SCc1ccccc1	3.2µM	n	n	u	n	8.9µM	14µM	22µM
CC(C)(C)CC(=O)NC(=S)NCc1ccco1	n	u	n	n	n	n	x	x
Cc1ccc(/C=C/C(=O)Nc2nn[nH]n2)o1	n	35.5µM	35.5µM	n	n	u	25.1µM	39.8µM
Fc1ccccc1N=C1NN=C(c2ccccc2)CS1	u	n	n	n	n	u	x	x
O=C1CCCCCCC1Sc1ccccc1[N+](=O)[O-] (stereo unspecified)	n	u	n[11.4 µM]	u	u	11.2µM	12.6µM	u
Cc1onc(C(=O)Nc2sc3c(c2C(N)=O)CCCC3)c1[N+](=O)[O-]	25µM	u	u	11µM	u	x	16µM	18µM
SMILES	Sfp inh	BAZ2B inh	JMJD2A Tudor	PLK1 PBD block	HP1b binding inh	G9a inh	TbPYK inh	TbPYK orthogonal
C/C=C(\C)C(=O)NCCN1C2=NC[C@H](C(C)C)N2C[C@@H]1Cc1ccc(OC)cc1	n	u	n	n	n	n	x	x
O=C1C=CC(=O)N1c1ccc2c(c1)C(NC(=O)C(F)(F)F)c1ccccc1-2 (stereo unspecified)	x	x	7.94µM	6.7µM	12.6µM	x	7.94µM	10µM
Cn1cccc1C(=O)C(=O)Nc1cc(Cl)cc(Cl)c1	n	n	15.8µM	2.99µM	n	n	n	n
Cc1nc2sc(C(=O)O)c(N)c2c2c1COC(C)(C)C2	40µM	n	14µM	u	n	3.2µM	u	18µM
COc1cc2[nH]c(=O)n(Cc3ccc(C(=O)NCCCN4CCN(C)CC4)cc3)c(=O)c2cc1OC	n	n	n	n	n	n	x	x
Cc1[nH]c2ccccc2c1C1=CC(=O)C=CC1=O	x	x	3.16µM	3.36µM	u	x	0.562µM	2.82µM
CCn1c(C(=O)NCc2cccnc2)cc2sc(Cl)cc21	n	n	n	n	n	n[12.7 µM]	u	u
O=C(O)c1cc(N=Nc2c(O)ccc3ccccc23)cc(C(=O)O)c1	n	u	28µM	9.5µM	u	u	7.1µM	13µM
C(=N\n1c2ccccc2c2ccccc21)/c1ccccc1	n	n	n	n	n	n	x	x
CCN(CC(=O)Nc1ccc(NC(C)=O)cc1)C(=O)/C=C/c1ccccc1	x	n	n	n	n	n	x	x
CCOC(=O)c1[nH]cnc1C(=O)Nc1ccc(Cl)cc1	n	n	n	n	n	n	x	x
COc1cc(N2C(=O)C=CC2=O)ccc1N1C(=O)C=CC1=O	x	x	4.5µM	2.4µM	u	x	1.1µM	1.8µM
c1coc(-c2nc3ccccc3nc2-c2ccco2)c1	14.1µM	70.8µM	u	u	n	8.91µM	14.1µM	17.8µM
Cn1c(=O)nc2n(-c3ccc(Cl)c(Cl)c3)c3cc(Cl)ccc3cc-2c1=O	x	x	n	x	n	n	x	x
NC(=O)CN1C(=O)/C(=c2\sc3nc(=O)c(Cc4ccccc4)nn3c2=O)c2ccccc21	11.2µM	n	n	5.97µM	n	7.94µM	28.2µM	15.8µM
Nc1nc(Nc2ccccc2)nc2ccccc12	n	n	n	n	n	u	x	x
Cc1cc(C)cc(OCCn2ccnc2)c1	n	n	n	n	n	n	x	x
Cc1ccc2c(c1)C(=O)C(=O)N2Cc1ccc(Cl)cc1	x	x	u	u	n	x	x	x
COc1ccc(C(=O)/C=C/C(=O)N(CC(=O)NC2CCCCC2)CC2CCCO2)c(O)c1 (stereo unspecified)	3.2µM	n	n	6.7µM	n	8.9µM	7.1µM	10µM
COc1ccccc1CNC(=O)c1oc2c(c1C)-c1nn(Cc3ccc(Cl)cc3)cc1CC2	x	n	n	x	n	n	x	x
